# The full ranking holds about 33,000 sequences; the median of “E-score (-0.5 to 0.5)” is about -0.054, and the highest 2% start at about 0.35. The full list was thinned out, with the highest values kept by preference.
# Target: T1, Stb5 (UniProt P38699)
# T1 sequence: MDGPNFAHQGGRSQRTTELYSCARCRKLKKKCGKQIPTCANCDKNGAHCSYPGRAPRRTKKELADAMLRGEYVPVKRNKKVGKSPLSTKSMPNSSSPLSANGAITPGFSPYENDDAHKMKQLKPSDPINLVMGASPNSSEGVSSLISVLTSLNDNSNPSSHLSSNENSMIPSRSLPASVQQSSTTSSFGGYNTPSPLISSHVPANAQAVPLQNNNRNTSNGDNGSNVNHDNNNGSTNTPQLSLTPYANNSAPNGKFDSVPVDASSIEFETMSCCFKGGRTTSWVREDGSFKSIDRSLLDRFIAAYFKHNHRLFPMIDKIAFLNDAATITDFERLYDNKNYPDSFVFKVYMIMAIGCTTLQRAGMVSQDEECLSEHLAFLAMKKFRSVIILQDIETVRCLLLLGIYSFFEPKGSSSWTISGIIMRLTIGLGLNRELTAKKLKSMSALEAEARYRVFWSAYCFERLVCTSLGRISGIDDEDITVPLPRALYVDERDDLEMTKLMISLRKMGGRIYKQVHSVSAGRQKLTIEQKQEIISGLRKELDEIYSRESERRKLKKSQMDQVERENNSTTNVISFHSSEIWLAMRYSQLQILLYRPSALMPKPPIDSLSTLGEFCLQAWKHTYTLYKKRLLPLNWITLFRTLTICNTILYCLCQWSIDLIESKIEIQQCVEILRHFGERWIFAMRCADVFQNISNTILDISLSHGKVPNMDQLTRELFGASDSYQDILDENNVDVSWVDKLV
# Assay: PBM E-score (8-mer binding enrichment) (E-score (-0.5 to 0.5)); higher = stronger / more preferred TF binding
# Settings: protein concentration: 200 nM; construct: GST-full length
# How it was run: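 Universal all-10-mer Agilent arrays, double-stranded by primer extension on fresh or once-stripped slides, were probed with about 100-200 nM GST-tagged yeast transcription factors made by PURExpress. Fluorescent anti-GST detected bound protein, and masliner normalised the scans. E-scores from the Universal PBM Analysis Suite were given to each ungapped eight-base word pooled with its reverse complement.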
row,Sequence,PBM E-score
1,AGCCGATC,0.0924
2,CGGCTTAA,0.351
3,CGTCGGGC,0.361
4,ATTACCGA,0.38
5,TGGAAGAA,-0.0838
6,AAAGCCCC,0.246
7,CCCGACTA,0.312
8,TCACTCGA,-0.204
9,AGGGTTAC,-0.0791
10,CACACTAG,-0.189
11,AGAGATAT,-0.194
12,CGGAGGTA,0.434
13,GAGGTCCC,-0.19
14,CGGACCGC,0.298
15,GGGCCTAC,0.066
16,AAACCCCC,0.263
17,CCGAAGCG,0.225
18,AGACCGAG,0.177
19,GGCGGAAA,0.227
20,TAAATCGA,-0.267
21,CGGAGCTC,0.249
22,AAGCGGAT,0.297
23,AGGGAGCG,-0.0929
24,GATCGGGC,0.301
25,AAGTCCTG,0.0166

row,Sequence,PBM E-score
1,CTATCCCC,0.276
2,AGACTTAA,-0.288
3,ATGGTCTA,-0.23
4,ACCGCGGC,0.412
5,AGATCCAT,0.0463
6,TGTATGAA,0.0366
7,ACCCCGCT,0.437
8,AGACCGCC,0.364
9,AACGCCGG,0.44
10,CGGTCCTC,0.16
11,GCCCTACC,-0.0725
12,GAGCGGCA,0.357
13,GATGAGAC,-0.136
14,AGGCCCGC,0.36
15,CTGTCGGA,0.349
16,GCTTGGCC,0.143
17,CTCGGTCC,0.242
18,ACGCCTAT,-0.198
19,GCCTCGCA,-0.0909
20,GAGATACC,0.168
21,AAGTTCCT,-0.098
22,GGACCGAC,0.318
23,CTTGCCAC,-0.0929
24,AGCTGTTA,-0.234
25,AAGGCCGG,0.407

row,Sequence,PBM E-score
1,CCTCCAAC,-0.199
2,CCCCGTGA,0.146
3,AGCCCCCC,-0.282
4,CCGCCGAA,0.347
5,CATCCCCG,0.264
6,TCTGTGCA,-0.195
7,AACCGTCG,0.212
8,ACGGGGAC,0.241
9,CCGATGAC,0.301
10,CTACTACC,0.216
11,AGGCTATA,0.0655
12,GTATCGGA,0.263
13,CCCTCACC,-0.225
14,GGCGGGAA,0.287
15,CGGACTCC,0.231
16,CATGTGGG,-0.114
17,CCCCCCCA,-0.263
18,ATAAATCC,0.382
19,CGTCGGGA,0.337
20,AATATCCA,-0.00669
21,CGAATTGA,-0.12
22,CGGCACCG,0.342
23,ACCCGGTC,0.204
24,CGGGGGCA,0.275
25,CATTGGCC,-0.214

row,Sequence,PBM E-score
1,CCTGCTGA,-0.216
2,GACCGGGC,0.211
3,CCGCTCCC,0.247
4,GAGCTCGA,-0.257
5,AAACTCCC,0.104
6,ATATATCC,0.398
7,TATTTACA,-0.157
8,AAGCCCGC,0.443
9,ATTATACA,0.0217
10,AAGCCTCT,-0.318
11,CGGTGTGC,0.219
12,TAGCGATA,0.0393
13,GAGCGGAA,0.308
14,AACCCCGA,0.473
15,GGGTGCCA,-0.012
16,CTCTTAAA,-0.0109
17,AGGGCATA,-0.0797
18,AATCCGAC,0.257
19,TGAACTAA,-0.153
20,CGCCGCGA,0.289
21,AAGGACCG,0.383
22,AGTCCGGA,0.39
23,GCTCGGCA,0.122
24,GTCCGTTA,0.355
25,GTGGTCAA,-0.291

row,Sequence,PBM E-score
1,ACTGTGCT,-0.241
2,CGAGCGGA,0.385
3,GAATTAAC,-0.0887
4,CTCGTTTC,-0.214
5,CCGCCGGC,0.421
6,CTTCCCCA,-0.184
7,CAGCTGGG,-0.0897
8,AGCAGTTA,-0.194
9,AGCGGAGC,0.31
10,GATACCGC,0.35
11,CTGTCCGA,0.201
12,GGACTTAA,0.373
13,CAAACACC,0.352
14,ATCCGCTA,0.155
15,GGTGAAGA,0.0224
16,CTATCTCC,0.235
17,AACCACCG,0.406
18,CCCCGATC,0.374
19,CTCCCTAC,-0.0607
20,CCACCGGG,0.26
21,AGCACGGG,0.199
22,AAATCCGA,0.332
23,TCACCGAA,0.217
24,ATAAAGAG,-0.0867
25,CGAAGGAA,-0.188

row,Sequence,PBM E-score
1,ACCCCCTC,-0.265
2,CCCGTCGA,0.206
3,AAACGGAT,0.197
4,AACGGGTG,0.155
5,GAGACCGC,0.311
6,CCATACCG,0.202
7,CAGTTATG,0.143
8,ACCCGCCG,0.318
9,CCCGTGAC,0.155
10,AAACTCTA,-0.134
11,AATCGGTC,0.234
12,ACGCTTTC,-0.205
13,AGCCCCGC,0.421
14,GAGTCCGC,0.371
15,CCTCCGCG,0.157
16,AAAGTCCT,0.108
17,AGGTTCAC,-0.164
18,GATCTACC,-0.0916
19,ATAATCCA,-0.0209
20,CAATTTTA,-0.00732
21,GTCTTAAA,0.179
22,AGCCATAC,-0.269
23,GACACCGA,0.442
24,GAAGTTCC,0.0956
25,AGTTGCTG,-0.167

row,Sequence,PBM E-score
1,ACGGTCAT,0.368
2,GCACTCTA,-0.0909
3,TGTATACA,0.0199
4,ACCGACGC,0.306
5,AGCGGAAT,0.228
6,AGAGTTAA,-0.131
7,CACCGCGA,0.37
8,GCCCGACA,0.334
9,ACCGCTAC,0.395
10,CGGGTTAA,0.221
11,GACCGTTA,0.278
12,CATGACCA,-0.378
13,TACCCCAA,-0.157
14,ACGCCGAT,0.35
15,AGACAGGG,-0.161
16,GGGGCATA,0.083
17,CTCCGTTA,0.299
18,GTCGGAAA,0.274
19,CCGCTACG,0.355
20,CGGTCGGA,0.313
21,ACCTGGAG,-0.133
22,GTCGCCGA,0.19
23,ACGGAGCT,0.373
24,CTCCACAG,-0.313
